Compounds with a hit are over-represented: about 11% of the library has one in this group of screens.
L3MBTL1 block – blocks human L3MBTL1; AlphaScreen L3MBTL1–H3K9me1 peptide binding; Potency, µM (doses to about 57.1 µM), inactives show top-dose activity, negative = inhibition, usual class: inhibitors; actives 0.66% (n = 230,000); note: % is set by controls: 0 for no effect and ±100 for the full control effect; nearly all actives have a fitted effect of over 60% in size
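L3MBTL1 (50 nM) pre-complexed 30 min with biotinylated H3(1-15)K9me1 peptide (75 nM), then compounds added for 30 min at room temperature; AlphaScreen streptavidin donor/nickel chelate acceptor beads (10 ug/mL final) read after 30 min dark incubation.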
G9a block – G9a (human) methyltransferase inhibition | G9a H3K9 monomethylation, AlphaScreen, 2 h | actives 8.8% (n = 350,000) | Potency, µM (highest dose often 102 µM), inactives show at the top dose activity, negative = inhibition, actives largely listed as inhibitors | Q96KQ7; note: % is set by controls: 0 for no effect and ±100 for the full control effect; nearly all actives have a fitted effect of over 75% in size
Target sequence (Q96KQ7 913-1193 limits assumed): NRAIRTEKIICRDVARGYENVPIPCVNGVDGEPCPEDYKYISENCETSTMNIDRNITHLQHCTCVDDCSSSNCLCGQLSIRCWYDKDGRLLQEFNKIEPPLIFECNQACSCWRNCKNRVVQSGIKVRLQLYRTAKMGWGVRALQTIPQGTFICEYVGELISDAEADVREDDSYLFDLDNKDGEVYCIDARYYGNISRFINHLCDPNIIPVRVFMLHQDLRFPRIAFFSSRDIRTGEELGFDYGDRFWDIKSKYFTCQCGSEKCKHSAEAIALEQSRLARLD
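G9a (20 nM) preincubated 15 min RT with compounds, then 500 nM biotinylated H3K9 peptide and 20 uM SAM added; 2 h RT reaction. Monomethyl-H3K9 product detected by AlphaScreen with anti-H3K9me1 antibody, streptavidin donor and anti-rabbit IgG acceptor beads.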
HP1b binding inh – HP1-beta chromodomain-methylated histone interaction inhibition; P83916; AlphaScreen HP1-beta / biotin-H3K9me3 peptide binding; Potency, µM (titrated, usually from 114 µM), inactives show at the top dose activity change, negative = inhibition, usual class: inhibitors; actives 0.56% (n = 390,000); AID 540317; note: nearly all actives have a fitted effect of over 70% in size
Target sequence (P83916 whole entry, looked up): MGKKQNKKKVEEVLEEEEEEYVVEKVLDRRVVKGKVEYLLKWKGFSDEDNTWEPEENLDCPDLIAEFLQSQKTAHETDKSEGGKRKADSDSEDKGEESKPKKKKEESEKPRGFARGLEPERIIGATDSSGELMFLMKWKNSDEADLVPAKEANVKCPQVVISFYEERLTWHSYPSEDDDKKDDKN
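HP1-beta protein (50 nM final) preincubated 30 min at room temperature with biotinylated H3(1-18)K9me3 peptide (50 nM) in PBS pH 7.4, 0.01% Tween-20, then compound added for 30 min. AlphaScreen streptavidin donor/nickel chelate acceptor beads (10 ug/mL final), 30 min dark, luminescence read.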
JMJD2A Tudor – inhibitors of human JMJD2A Tudor domain; AID 504339; Potency, µM (doses to about 114 µM), for the others: top-dose activity change, negative = inhibition, actives largely listed as inhibitors; O75164; AlphaScreen JMJD2A-Tudor / H3K4me3 peptide binding; actives 4.4% (n = 390,000); note: % is set by controls: 0 for no effect and ±100 for the full control effect; nearly all actives have a fitted effect of over 50% in size
BAZ2B inh – blocks human BAZ2B. Q9UIF8. Potency, µM (doses to about 114 µM), for inactives: top-dose activity change, negative = inhibition, most hits filed as inhibitors. actives 4.4% (n = 360,000). AlphaScreen BAZ2B-H3K14Ac peptide displacement; note: % is set by controls: 0 for no effect and ±100 for the full control effect; nearly all actives have a fitted effect of over 60% in size
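BAZ2B 50 nM plus b-H3(5-23)K14Ac 50 nM, PBS pH 7.4/0.01% Tween-20, 30 min RT; compound added (max 110 uM), 30 min RT; streptavidin donor/Ni-chelate acceptor beads 10 ug/mL final, 20 min dark; AlphaScreen read.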
Numbers without * were called inactive; u = inconclusive; x = not tested or not shown; [ ] = dose if it differs, or a comment. Calls come from the whole dose curve; as a rule, active = well fitted inhibition curve with a large enough effect; inconclusive = small, poorly fitted or top-dose-only effect; inactive = no such curve, though single readings can be large or run the other way. Potency is the fitted concentration of half-maximal effect.

SMILES	L3MBTL1 block	G9a block	HP1b binding inh	JMJD2A Tudor	BAZ2B inh
Cc1ccc(OCCN(C)C(=O)CC2C(=O)NCCN2CC(C)(C)C)cc1 (stereo unspecified)	-8%	50µM*	35%	-23%	-10%
O=C(c1ccc(Cl)c(S(=O)(=O)N2CCOCC2)c1)N(Cc1nnc(-c2ccccc2Cl)o1)C1CC1	-3%	-11%	20%	-19%	-5%
Cc1c(C(=O)Nc2ccc(F)c(Cl)c2)sc2nc3n(c(=O)c12)CCC3	x	-1%[59 µM]	40%	-12%	-13%
CCC1Oc2ccccc2N(CC(=O)NC2CCCCC2C)C1=O (stereo unspecified)	x	24%	28%	-3%	-15%
COc1ccccc1NC(=S)NC(=O)/C=C/c1ccco1	-20%	u	-13%	-26%[57.1 µM]	50µM*
Cc1ccc(CCNC(=O)CCN2N=C(c3ccc(C)cc3)CCC2=O)cc1	x	-5%[59 µM]	36%	-19%	8%
CSc1cccc(NC(=O)c2ccc3c(c2)c(C)c(C)n3Cc2ccc(F)cc2)c1	x	-6%[59 µM]	15%	-32%	-13%
N#C/C(=C(/O)c1ccc(Cl)cc1)c1nc2ccccc2[nH]1	x	15%	13%	-20%	-1%
CCOC(=O)c1noc2ncnc(N3CCN(c4ccccc4OC)CC3)c12	x	0%[59 µM]	-12%	-21%	-16%
COc1ccc(-n2c(=O)c3c4c(sc3n3c(=S)[nH]nc23)CCCC4)cc1	-1%	u	6%	56µM*	-7%
CC(C)C1CC(CCN)(Cc2ccccc2)CCO1 (stereo unspecified)	56%	x	2%	-6%	15%
Cc1ccc(-n2c([C@@H]3C[C@H]3c3ccccc3)n[nH]c2=S)cc1	-3%	0.5µM*	27%	-22%	-33%
COc1ccc(CCNC(=O)c2ccc(Cn3c(=O)[nH]c4cc(OC)c(OC)cc4c3=O)cc2)cc1OC	x	1%[59 µM]	25%	-8%	-1%
CCOC(=O)N1CCN(C(=O)C2CCN(C(=O)Nc3ccccc3)CC2)CC1	5%	x	28%	-11%	x
CN1C(=O)/C(=C2/C=Cc3ccccc3N2CCCS(=O)(=O)O)SC1=S	x	u	u	u	45µM*
Cc1coc2c1c(C)cc1oc(=O)c(CC(=O)NCCc3ccc(Cl)cc3)c(C)c12	x	-4%[59 µM]	31%	-6%	-3%
COc1ccc(NC(=O)C2CCN(S(=O)(=O)c3cccc4cccnc34)CC2)cc1	30%	u	47%	-30%	-15%
CC(C)Oc1cccc(-c2cc(C(=O)NN3CCOCC3)c3ccccc3n2)c1	x	17%	1%	-21%	-20%
S=C(NCc1ccccc1)Nc1cccc2cnccc12	x	22µM*	-10%	-11%	-23%
Nc1ccccc1SCC(=O)Nc1ccc(N2CCOCC2)cc1	-1%	45µM*	27%	-14%	-32%
COc1ccc(NC(=O)CCc2nc3c(C)nn(-c4ccc(C)cc4)c3n(C)c2=O)c(OC)c1	x	-8%[12.7 µM]	22%	-4%	-12%
CCc1nnc(NC(=O)CN2CCN(CC)CC2)s1	1%	79µM*	31%	-10%	-4%
O=C(O)c1cc2c(cc1NC(=O)c1ccccc1C(F)(F)F)OCCCO2	x	1%	25%	-7%	-26%
Cc1cccc(-n2nc3c(c2NC(=O)c2ccc(Br)o2)CSC3)c1	x	40µM*	32%	-13%	-35%
CCc1cc(=S)n2c([nH]c3ccccc32)c1C#N	x	4µM*	40µM*	20µM*	79µM*
SMILES	L3MBTL1 block	G9a block	HP1b binding inh	JMJD2A Tudor	BAZ2B inh
CCCC1=Nc2cc(C(=O)N3CCN(c4ccccn4)CC3)ccc2Sc2ccc(C)cc21	x	16µM*	0%	u	u
Cc1ccc(S(=O)(=O)c2nc(-c3ccccc3Cl)oc2N(C)C)cc1	x	x	10%	-23%	-1%
O=C(CSc1nc(-c2ccccc2)c(-c2ccccc2)[nH]1)N1CCN(S(=O)(=O)c2ccccc2)CC1	x	3.2µM*	-1%	u	-35%
CC(=O)Nc1cccc(C(=O)OCC(=O)Nc2c(C)nn(-c3ccccc3)c2C)c1	7%	40µM*	16%	-17%	12%
CCOC(=O)N1CCN(C(=O)c2cnn(-c3cccc(F)c3)c2-n2cccc2)CC1	x	2%[59 µM]	24%	-11%	1%
Cc1ccc(-c2nnc(SCC(=O)NCCC(C)C)nc2-c2ccc(C)cc2)cc1	x	u	22%	u	-21%
COc1ccc(OC)c2[nH]c(C(=O)N3CCC(C(=O)O)CC3)cc12	x	-2%	33%	-8%	1%
CCCCn1c(-c2csc(C(C)C)c2)n[nH]c1=S	-4%	4µM*	u	79µM*	-8%
O=C(NC1CCN(S(=O)(=O)c2cccc(Cl)c2)CC1)C1CCCCC1	x	5%	-3%	-17%	-11%
COc1ccc2[nH]c3c(=O)n(Cc4ccc(C(=O)N5CCCCCC5)cc4)c(=S)[nH]c3c2c1	4%	u	28%	u	-37%
CC(C)(CC(=O)O)CC(=O)Nc1ccccc1Oc1ccccc1	-5%	0%	31%	-5%	-2%
CC1=C(c2ccc(C(C)C)cc2)S(=O)(=O)N=C1N1CCC(C(=O)NCc2ccccc2)CC1	x	14%[59 µM]	12%	-1%	-3%
N#Cc1nc(Nc2cc(F)cc(F)c2)nc(NC2CCCC2)n1	x	x	x	-12%	x
COc1ccc(Cn2c(=O)c3oc4ccccc4c3n(Cc3ccccc3)c2=O)cc1	x	2%[59 µM]	28%	-4%	-1%
CCCNC(=O)Cn1cnc2sc(C(=O)NCCN(CC)CC)c(C)c2c1=O	2%	79µM*	20%	5%	0%
Cc1ccc2nc(/C(C#N)=N/O)[nH]c2c1	-6%	-41%[12.7 µM]	47%	-10%[11.4 µM]	u
O=c1cc(CO)oc(CN2CCN(c3cccc(C(F)(F)F)c3)CC2)c1O	x	u	24%	-16%	u
CCCc1cc(-n2ccnc2)n2c(nc3ccccc32)c1C#N	-4%	40µM*	37%	8%	-5%
FC(F)(F)c1ccc(/C=N/n2c(C3CCCCC3)n[nH]c2=S)cc1	x	50µM*	7%	u	-26%
Cn1c(CCNC(=O)c2ccccc2Cl)n[nH]c1=S	15%	-18%[12.7 µM]	9%	45µM*	4%
O=[N+]([O-])c1ccc(O)c(C=Nc2ccc3oc(Cc4ccc(Cl)cc4)nc3c2)c1	-21%	28µM*	x	x	u
COc1ccccc1NCc1cccn1-c1nnc(N2CCCCCC2)s1	x	u	-13%	45µM*	-2%[57.1 µM]
Oc1ccc(/C=N/NC(=S)N2CCOCC2)cc1	-1%	50µM*	-3%	-35%	-3%
COc1ccc(NC(=O)c2ccco2)cc1NC(=O)c1cccc(C)c1OC	x	0%[59 µM]	-9%	20µM*	u
O=C1N=c2ccccc2=C1c1c(O)n(-c2cccc(F)c2)[nH]c1=O	0%	4µM*	u	u	u

From PubChem BioAssay
